Several values for one entry are separate records, joined by “and”; a condition that tells them apart may be missing. Identical values can stand only once. Activity calls are given as the source filed them. Unless noted, no stated cut-off is given here; in the data, active means inhibition above about 80%; inactive means the rest.
Tests used:
[1] = P. berghei load reduction in hepatocytes – cell-based, HepG2, luciferase luminescence, HepG2 viability, primary screen (AID 624349; in the data active means parasite load remaining mostly below about 12%, no sharp cut-off; inactive means mostly above about 10%;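 further: 100% = mean of DMSO negative control wells on the same plate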); settings: P. berghei liver stage in HepG2, luciferase luminescence, concentration not given here; parasite load remaining: stronger effect = lower value; viability: measured here: HepG2 viability without parasites
[2] = target: 6-phosphogluconate dehydrogenase, decarboxylating (Homo sapiens) (UniProt P52209); test: inhibition of human phosphogluconate dehydrogenase – biochemical, recombinant enzyme, NADPH absorbance, primary screen (AID 1159550;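 active means at least 20% inhibition of 6-phosphogluconate dehydrogenase activity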); settings: recombinant 6PGD, NADPH absorbance 341 nm; at 10 µM; stronger effect = higher value
Chain of 6-phosphogluconate dehydrogenase, decarboxylating (Homo sapiens) (P52209 whole entry, looked up): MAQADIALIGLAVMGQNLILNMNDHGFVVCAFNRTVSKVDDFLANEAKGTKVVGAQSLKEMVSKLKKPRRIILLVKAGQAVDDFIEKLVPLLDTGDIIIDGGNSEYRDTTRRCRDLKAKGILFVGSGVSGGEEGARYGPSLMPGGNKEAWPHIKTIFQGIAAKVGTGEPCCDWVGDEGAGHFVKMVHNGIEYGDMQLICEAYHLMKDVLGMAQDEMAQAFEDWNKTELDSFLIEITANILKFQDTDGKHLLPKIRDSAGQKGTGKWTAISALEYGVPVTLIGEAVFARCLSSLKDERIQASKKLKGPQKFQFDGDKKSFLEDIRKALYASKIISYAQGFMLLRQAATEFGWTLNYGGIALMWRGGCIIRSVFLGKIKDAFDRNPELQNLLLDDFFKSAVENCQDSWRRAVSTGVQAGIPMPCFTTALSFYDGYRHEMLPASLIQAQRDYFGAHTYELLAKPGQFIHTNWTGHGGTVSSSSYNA

[3] = viability loss with induced miR-34 in A549 – imaging, A549 dox-inducible miR-34, nuclei and caspase counts, primary screen (AID 1347080;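 active means compounds whose cell count with miR-34 switched on is under 0.7 times the count with it off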); settings: A549 miR-34 inducible, Hoechst nuclei count, 48 h
[4] = MELAS cybrid and Rieske KO viability enhancers – cell-based, MELAS cybrids, Rieske KO mouse fibroblasts, CellTiter-Glo, primary screen (AID 1508586;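 active means mean z-score across replicates of 1.96 or higher in either the MELAS or the Rieske mutant cell line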;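 further: z relative to plate mean and SD of compound and empty wells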); settings: low glucose
[5] = galactose survival enhancers in mitochondrial complex I cybrids – cell-based, galactose medium, ATP luminescence, primary screen (AID 1645843;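 active means z-score of at least 1.8 in each of two replicates, scored against plate mean and spread of sample wells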;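 further: positive z means more ATP and so rescue of galactose-driven cybrid death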); settings: complex I mutant cybrid cells, 72 h, stronger effect = higher value
[6] = compounds altering viability of human ES cells (AID 493140; call rule not given here;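 further: cells exposed to compounds for four days before counting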); settings: human embryonic stem cell survival screen; stronger effect = higher value
[7] = target: NAD(+) hydrolase SARM1 (Homo sapiens) (UniProt Q6SZW1); test: blocking NAD cleavage by SARM1 SAM-TIR – cell lysate, NAD-Glo luminescence (AID 1508614;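 active means compound whose remaining NAD level is above about 45 nM, limit read from the data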); settings: SAM-TIR HEK293T lysate NADase, at 1 µM, stronger effect = higher value
Chain of NAD(+) hydrolase SARM1 (Homo sapiens) (Q6SZW1 whole entry, looked up, the tested form may be a part): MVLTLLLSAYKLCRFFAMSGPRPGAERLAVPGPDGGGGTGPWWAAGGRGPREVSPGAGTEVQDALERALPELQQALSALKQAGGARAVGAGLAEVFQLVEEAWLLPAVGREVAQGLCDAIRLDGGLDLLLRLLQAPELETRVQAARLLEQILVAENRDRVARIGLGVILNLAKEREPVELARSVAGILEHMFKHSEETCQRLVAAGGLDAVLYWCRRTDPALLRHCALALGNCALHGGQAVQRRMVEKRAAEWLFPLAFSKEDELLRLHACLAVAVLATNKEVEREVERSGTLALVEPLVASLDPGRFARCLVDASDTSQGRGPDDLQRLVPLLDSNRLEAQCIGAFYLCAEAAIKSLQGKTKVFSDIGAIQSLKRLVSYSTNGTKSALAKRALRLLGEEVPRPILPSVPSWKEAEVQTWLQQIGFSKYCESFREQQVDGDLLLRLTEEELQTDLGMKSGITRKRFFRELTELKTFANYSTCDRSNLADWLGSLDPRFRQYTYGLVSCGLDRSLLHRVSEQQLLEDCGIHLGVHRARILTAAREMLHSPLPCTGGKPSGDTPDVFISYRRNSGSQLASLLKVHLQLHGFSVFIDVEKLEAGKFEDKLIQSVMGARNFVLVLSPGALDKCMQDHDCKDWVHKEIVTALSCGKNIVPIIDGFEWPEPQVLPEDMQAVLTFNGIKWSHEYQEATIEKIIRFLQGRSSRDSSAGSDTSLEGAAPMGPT

[8] = target: Mitogen-activated protein kinase 7 (Homo sapiens) (UniProt Q13164); test: Gal4-ERK5 driven luciferase induction – cell-based, HTS, primary screen (AID 1508626;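 active means luciferase signal above three times the same-plate solvent-only control wells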;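 further: luciferase driven by Gal4-ERK5 fusion binding five Gal4 sites before minimal TATA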); settings: HeLa Gal4-ERK5 transactivation, 18 h, at 5 µM, stronger effect = higher value
Chain of Mitogen-activated protein kinase 7 (Homo sapiens) (Q13164 whole entry, looked up, the tested form may be a part): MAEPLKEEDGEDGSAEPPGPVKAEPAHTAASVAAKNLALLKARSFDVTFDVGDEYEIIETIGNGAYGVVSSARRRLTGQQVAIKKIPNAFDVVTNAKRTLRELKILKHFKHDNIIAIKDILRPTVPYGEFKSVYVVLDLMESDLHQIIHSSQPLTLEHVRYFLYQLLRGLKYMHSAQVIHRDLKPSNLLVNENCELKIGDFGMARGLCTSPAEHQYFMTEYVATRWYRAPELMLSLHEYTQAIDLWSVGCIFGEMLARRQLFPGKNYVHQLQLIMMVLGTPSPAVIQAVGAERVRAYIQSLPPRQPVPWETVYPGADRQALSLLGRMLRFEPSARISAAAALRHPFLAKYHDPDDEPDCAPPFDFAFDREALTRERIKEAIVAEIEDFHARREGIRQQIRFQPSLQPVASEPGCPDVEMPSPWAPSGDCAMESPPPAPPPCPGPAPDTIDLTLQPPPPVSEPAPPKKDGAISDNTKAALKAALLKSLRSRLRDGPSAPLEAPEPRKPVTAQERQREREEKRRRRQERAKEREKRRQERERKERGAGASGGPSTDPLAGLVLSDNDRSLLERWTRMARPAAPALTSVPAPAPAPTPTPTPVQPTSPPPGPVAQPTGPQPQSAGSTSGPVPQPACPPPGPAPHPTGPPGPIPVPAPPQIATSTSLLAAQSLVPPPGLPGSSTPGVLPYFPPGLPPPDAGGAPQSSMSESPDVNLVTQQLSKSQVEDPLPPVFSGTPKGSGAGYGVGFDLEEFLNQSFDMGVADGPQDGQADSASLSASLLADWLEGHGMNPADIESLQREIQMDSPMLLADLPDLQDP

[9] = growth inhibition, single agent or in combination, cell-based, chromothripsis tumors, cisplatin or BGB combos (AID 1671449); settings: LFS_MB_P medulloblastoma cells;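 further: cells exposed for 96 hours; 0% = vehicle DMSO and 100% = killing by high DMSO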
[10] = growth inhibition, single agent and combos, cell-based, chromothripsis tumors, cisplatin or BGB combos (AID 1671450); settings: HDN33 neuroblastoma cells, stronger effect = higher value;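 further: cells exposed to compound for four days; 0% = vehicle DMSO and 100% = cell killing by high DMSO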
[11] = growth inhibition, single agents and combos, ICB984, cell-based, cisplatin or BGB combos, synergistic combos for chromothripsis tumors (AID 1671451; call rule not given here;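 further: cells exposed for 96 hours before readout; 0% = vehicle DMSO and 100% = killing by high DMSO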); settings: ICB984 medulloblastoma cells, drug combinations, stronger effect = higher value
[12] = growth inhibition, single agents and combos, LFS_MB_1R, cell-based, cisplatin or BGB combos, synergistic combos for chromothripsis tumors (AID 1671452); settings: LFS_MB_1R medulloblastoma cells, stronger effect = higher value;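 further: cells exposed for 96 hours before readout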
[13] = growth inhibition, single agents and combos, HTB85, cell-based, BGB or cisplatin IC20 combos, synergistic combos for chromothripsis tumors (AID 1671453); settings: HTB85 osteosarcoma cells, drug combinations, stronger effect = higher value;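 further: cells exposed for 96 hours before readout; 0% = vehicle DMSO and 100% = high DMSO killing control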
[14] = growth inhibition, single agents and combos, CRL2098, cell-based, BGB or cisplatin IC20 combos, synergistic combos for chromothripsis tumors (AID 1671454); settings: CRL2098 osteosarcoma cells, drug combinations, stronger effect = higher value;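 further: cells exposed for 96 h before readout; 0% = vehicle DMSO and 100% = killing by high DMSO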
[15] = growth inhibition, single agents and combos, HD-MB03, cell-based, BGB or cisplatin IC20 combos, synergistic combos for chromothripsis tumors (AID 1671455; in the data active means inhibition above about 83%;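 further: 0% = vehicle DMSO and 100% = high DMSO as cytotoxic control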); settings: HD-MB03 medulloblastoma cells, stronger effect = higher value
[16] = growth inhibition, single agents and combos, UWB1.289, cell-based, BGB or cisplatin combos, synergistic combos for chromothripsis tumors (AID 1671456); settings: UWB1.289 ovarian carcinoma cells, stronger effect = higher value;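 further: cells exposed to compound for four days; 0% = vehicle DMSO and 100% = killing by high DMSO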
[17] = growth inhibition, single agents and combos, LFS_MB_2R, cell-based, cisplatin combos, synergistic combos for chromothripsis tumors (AID 1671457); settings: LFS_MB_2R medulloblastoma cells, stronger effect = higher value;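 further: cells exposed to compound for four days before readout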
[18] = growth inhibition, MDA-MB-436, cell-based, BGB or cisplatin combos, synergistic combos for chromothripsis tumors (AID 1671458; call rule not given here;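 further: cells exposed for 96 hours; 0% = vehicle DMSO and 100% = killing by high DMSO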); settings: MDA-MB-436 breast carcinoma growth inhibition, drug combinations, stronger effect = higher value
[19] = UWB1.289_BRCA1 ovarian cancer growth, cell-based, BGB or cisplatin combinations (AID 1671459); settings: UWB1.289 BRCA1 ovarian carcinoma, drug combinations, stronger effect = higher value
[20] = drug combination toxicity in non-malignant astrocytes – cell-based, BGB or cisplatin IC20 combos, cytotoxicity control for chromothriptic childhood tumor combination screen (AID 1671460); settings: Human astrocytes, viability inhibition, drug combinations, at 0.5 µM, stronger effect = higher value;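 further: cells exposed to compounds for 96 hours before viability readout; 0% = vehicle and 100% = killing control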
[21] = BT084 cell growth, single and combined drugs, ICGC_MB145, cisplatin and BGB IC40 combos (AID 1671461); settings: BT084 medulloblastoma cells, drug combinations, stronger effect = higher value;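 further: cells exposed to drugs for 96 hours; 0% = vehicle DMSO and 100% = high DMSO full killing control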
[22] = RCMB18 cell growth, single agent and combined, cisplatin and BGB IC40 combos (AID 1671462); settings: RCMB18 medulloblastoma cells, stronger effect = higher value;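 further: cells exposed to compound for four days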
[23] = CRL1545 cell growth, single agent and combined, cisplatin and BGB IC20 combos (AID 1671464); settings: CRL1545 osteosarcoma cells, stronger effect = higher value;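 further: cells exposed to compound for 96 hours before readout; 0% = vehicle DMSO and 100% = high DMSO killing control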
[24] = stronger effect = lower value, cell number ratio, induced over uninduced
[25] = measured here: relative caspase fold change +Dox/-Dox
[26] = measured here: total cells with miR-34 induction, stronger effect = lower value
[27] = measured here: total cells without miR-34 induction
[28] = MELAS cybrid survival, CellTiter-Glo 48 h, stronger effect = higher value
[29] = Rieske KO mouse fibroblast survival, CellTiter-Glo 72 h
[30] = measured here: combination with BGB IC40, at 0.05 µM
[31] = measured here: with BGB IC20 combination, at 0.5 µM
[32] = measured here: with cisplatin IC20 combination, at 0.5 µM
[33] = measured here: combination with cisplatin, at 0.5 µM
[34] = measured here: combination with cisplatin, at 5 µM

C[C@@H]1C(=O)O[C@H]2C[C@@]34[C@H]5C[C@@H](C(C)(C)C)[C@]36[C@@H](OC(=O)[C@@H]6O)O[C@@]4(C(=O)O5)[C@]21O
parasite load remaining [1]: 48.8% (inactive) | viability [1]: 110% | inhibition [2]: 0.379% (inactive) | fold change [3, 24]: 0.95 (inactive) | fold change [3, 25]: 1.75 | cell count [3, 26]: 10300 | cell count [3, 27]: 10800 | z-score [4, 28]: 0.0275 (inactive) | z-score [4, 29]: -1.08 | z-score [5]: 0.435 (inactive)

C#C[C@]1(O)CC[C@H]2[C@@H]3CCC4=C(CCC(=O)C4)[C@H]3CC[C@@]21C
survival [6]: 25.3 (inactive) | parasite load remaining [1]: 17.7% (inactive) and 100% (inactive) | viability [1]: 48% and 90.5% | inhibition [2]: -2.85% (inactive) | fold change [3, 24]: 0.896 (inactive) | fold change [3, 25]: 0.927 | cell count [3, 26]: 7990 | cell count [3, 27]: 8920 | z-score [4, 28]: 0.723 (inactive) | z-score [4, 29]: 0.808 | remaining NAD [7]: 10 nM (inactive) | luciferase signal [8]: 44 AU (inactive)

CN(N=O)C(=O)NC1C(O)OC(CO)C(O)C1O (stereo not given)
inhibition [2]: -8.43% (inactive) | fold change [3, 24]: 0.895 (inactive) | fold change [3, 25]: 0.982 | cell count [3, 26]: 7750 | cell count [3, 27]: 8650 | z-score [4, 28]: -0.392 (inactive) | z-score [4, 29]: 0.645 | inhibition ([9]; at 0.5 µM, stronger effect = higher value): -5.09% (inactive) | inhibition ([9]; measured here: combination with BGB IC20, at 0.005 µM): 2.88% | inhibition ([9]; measured here: combination with BGB IC40, at 0.005 µM): -23% | inhibition [9, 30]: 9.79% | inhibition ([9]; measured here: combination with cisplatin, at 0.5 µM, stronger effect = higher value): 18.7% | inhibition ([9]; measured here: combination with cisplatin, at 5 µM, stronger effect = higher value): -15% | inhibition ([10]; BGB combo, at 5 µM): -42.3% | inhibition ([10]; at 0.5 µM): -18.9% (inactive) | inhibition ([10]; cisplatin combo, at 5 µM): -31.9% | inhibition [10, 31]: -17.4% | inhibition [10, 32]: -13.6% | inhibition ([10]; single agent, at 5 µM): -38.9% | inhibition ([11]; BGB IC20 combo, at 0.005 µM): -31.3% | inhibition ([11]; BGB IC40 combo, at 0.005 µM): -16.7% | inhibition ([11]; BGB IC40 combo, at 0.05 µM): -24.6% | inhibition ([11]; at 0.5 µM): -5.69% (inactive) | inhibition ([11]; cisplatin combo, at 0.05 µM): -31% | inhibition ([11]; cisplatin combo, at 0.5 µM): -0.064% | inhibition ([11]; cisplatin combo, at 5 µM): -5.86% | inhibition ([11]; measured here: 5 uM single agent, at 5 µM): -8.73% | inhibition ([12]; at 0.5 µM): -12.5% (inactive) | inhibition [12, 30]: 0.459% | inhibition [12, 33]: -24.7% | inhibition [12, 34]: -26.7% | inhibition ([13]; at 0.5 µM): -27.9% (inactive) | inhibition ([13]; measured here: with BGB IC20, at 0.5 µM): -20.4% | inhibition ([13]; measured here: with BGB IC20, at 5 µM): -14.4% | inhibition ([13]; measured here: with cisplatin IC20, at 0.5 µM): -29.4% | inhibition ([13]; measured here: with cisplatin IC20, at 5 µM): -17.4% | inhibition ([13]; single agent, at 5 µM): -23.4% | inhibition ([14]; at 0.5 µM): -39.9% (inactive) | inhibition ([14]; measured here: combination with BGB at IC20, at 0.5 µM): -31.6% | inhibition ([14]; measured here: combination with cisplatin at IC20, at 0.5 µM): -51.1% | inhibition ([15]; at 0.5 µM): -11.6% (inactive) | inhibition ([15]; measured here: combo with BGB at IC20, at 0.5 µM): -2.88% | inhibition ([15]; measured here: combo with cisplatin at IC20, at 0.5 µM): -22.4% | inhibition ([16]; at 0.5 µM): -9.59% (inactive) | inhibition ([16]; measured here: inhibition with BGB combination, at 0.05 µM): -0.199% | inhibition ([16]; measured here: inhibition with cisplatin combination, at 0.05 µM): -7.77% | inhibition ([17]; at 0.5 µM): -6.59% (inactive) | inhibition [17, 33]: -12.5% | inhibition [17, 34]: -15.1% | inhibition ([18]; at 0.5 µM): -6.07% (inactive) | inhibition ([18]; measured here: BGB combination, at 0.5 µM): -5.12% | inhibition ([18]; measured here: BGB combination, at 5 µM): 4.69% | inhibition ([18]; measured here: cisplatin combination, at 0.5 µM): -11.2% | inhibition ([18]; measured here: cisplatin combination, at 5 µM): 0.976% | inhibition ([19]; BGB combination, concentration series, at 5 µM): -8.48% | inhibition ([19]; at 0.5 µM): -13% (inactive) | inhibition ([19]; cisplatin combination, concentration series, at 5 µM): 0.433% | inhibition [20]: -2.34% (inactive) | inhibition ([20]; measured here: combo with BGB IC20): -2.11% | inhibition ([20]; measured here: combo with cisplatin IC20): -7.96% | inhibition ([21]; at 0.5 µM): 9.28% (inactive) | inhibition ([21]; cisplatin combination, at 0.5 µM): 2.65% | inhibition ([21]; cisplatin combination, at 5 µM): -74.8% | inhibition ([21]; measured here: BGB IC40 combination 0.05 uM, at 0.05 µM): -4.62% | inhibition ([21]; single agent, at 5 µM): 14.7% | inhibition ([22]; at 0.5 µM): 8.81% (inactive) | inhibition ([22]; cisplatin combo, at 5 µM): -9.42% | inhibition ([22]; measured here: BGB IC40 combination, at 0.05 µM): -16.3% | inhibition [22, 33]: -21.8% | inhibition ([22]; single agent, at 5 µM): -8.26% | inhibition ([23]; at 0.5 µM): 3.09% (inactive) | inhibition [23, 31]: -18.9% | inhibition [23, 32]: 12.7% | inhibition ([23]; single agent, at 0.05 µM): -1.79% | inhibition ([23]; single agent, at 5 µM): -17.1%

CN(C)CCCO[C@@H]1[C@H]2OC(C)(C)O[C@H]2O[C@@H]1[C@H](O)CO
parasite load remaining [1]: 63.5% (inactive) | viability [1]: 92.5% | inhibition [2]: 8.75% (inactive) | fold change [3, 24]: 0.9 (inactive) | fold change [3, 25]: 1.16 | cell count [3, 26]: 9050 | cell count [3, 27]: 10100 | z-score [4, 28]: 0.565 (inactive) | z-score [4, 29]: -0.271 | luciferase signal [8]: 44 AU (inactive)

O=C1O[C@H]([C@@H](O)CO)C(O)=C1O
parasite load remaining [1]: -6.73% (active) | viability [1]: 110% | inhibition [2]: -9.94% (inactive) | fold change [3, 24]: 0.839 (inactive) | fold change [3, 25]: 1.22 | cell count [3, 26]: 7560 | cell count [3, 27]: 9010 | z-score [4, 28]: -0.883 (inactive) | z-score [4, 29]: -0.395 | remaining NAD [7]: 10 nM (inactive) | luciferase signal [8]: 60 AU (inactive)

CN[C@@H]1[C@@H](O[C@H]2O[C@H](CO)[C@@H](N)[C@H](O)[C@H]2O)O[C@H]2C[C@@H](N)[C@@H](O[C@H]3[C@H](O)[C@@H](O)[C@H](N)C[C@@H]3N)O[C@@H]2[C@@H]1O
parasite load remaining [1]: 21.5% (inactive) | viability [1]: 69% | inhibition [2]: 3.92% (inactive) | fold change [3, 24]: 0.906 (inactive) | fold change [3, 25]: 1.04 | cell count [3, 26]: 9860 | cell count [3, 27]: 10900 | z-score [4, 28]: 0.598 (inactive) | z-score [4, 29]: 0.317 | remaining NAD [7]: 10 nM (inactive) | luciferase signal [8]: 28 AU (inactive) | z-score [5]: 0.86 (inactive)
